Screening results deposited in PubChem BioAssay by National Center for Advancing Translational Sciences (NCATS).
An excerpt weighted towards active compounds, which were near 11% of everything screened.
SW480 rerep = A quantitative high throughput screen for small molecules that induce DNA re-replication in SW480 colon adenocarcinoma cells. Potency, µM (series often up to 46.1 µM), for inactives: at the highest dose re-replication activation, actives largely listed as activators. hit rate 1.8% among 340,000. AID 624297, 2012. SW480 DNA re-replication, Hoechst DNA content imaging, 48 h; note: potency is the fitted concentration of half-maximal effect; % of control where 0% means no effect; nearly all actives have a fitted effect of over 55% in size
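Hoechst fluorescence of nuclei (405 nm excitation, 500-530 nm emission) measured by plate-scanning imager after 48 hr compound exposure at 37 C; re-replication scored as increased number of nuclei with elevated intensity.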
RORgamma inh = qHTS for inhibitors of ROR gamma transcriptional activity. hit rate 5.4% among 310,000. AID 2551, 2010. Potency, µM (series often up to 53.6 µM), for inactives: at the top dose activity change, negative = inhibition, most hits filed as inhibitors. Drosophila S2 Gal4-RORgamma UAS-luciferase reporter, 20 h. Nuclear receptor ROR-gamma (Mus musculus), P51450; note: potency is the fitted concentration of half-maximal effect; % is set by controls: 0 for no effect and ±100 for the full control effect; nearly all actives have a fitted effect of over 60% in size
Target sequence (P51450 whole entry, looked up, the tested form may be a part): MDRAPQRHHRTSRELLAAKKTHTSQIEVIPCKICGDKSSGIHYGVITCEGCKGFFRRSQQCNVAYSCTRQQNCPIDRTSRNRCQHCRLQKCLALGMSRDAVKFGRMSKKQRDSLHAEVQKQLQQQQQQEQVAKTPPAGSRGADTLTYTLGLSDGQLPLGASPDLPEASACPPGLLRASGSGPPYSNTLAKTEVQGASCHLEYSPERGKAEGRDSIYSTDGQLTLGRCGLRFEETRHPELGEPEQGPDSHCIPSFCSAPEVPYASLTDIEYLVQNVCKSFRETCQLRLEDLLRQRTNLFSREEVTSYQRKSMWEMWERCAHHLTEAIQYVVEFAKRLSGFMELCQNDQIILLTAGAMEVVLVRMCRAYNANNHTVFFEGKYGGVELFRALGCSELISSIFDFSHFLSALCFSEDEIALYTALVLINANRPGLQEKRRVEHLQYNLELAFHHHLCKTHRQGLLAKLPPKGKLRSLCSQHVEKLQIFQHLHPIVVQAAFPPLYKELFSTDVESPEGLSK
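Luciferase reporter read in Schneider cells carrying Gal4-RORγ (mouse) and UAS-Photinus luciferase; cells given compound 1 h before 700 uM copper sulfate induction, then incubated 20 h at ambient temperature.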
VP16 counter = VP16 counterscreen qHTS for inhibitors of ROR gamma transcriptional activity; Potency, µM (highest dose often 53.6 µM), for the others: at the top dose activity, negative = inhibition, usual class: inhibitors; Drosophila S2 Gal4-VP16 UAS-luciferase, luminescence, 20 h; hit rate 3.5% among 310,000;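 note: Gal4-VP16 expression switched on by copper sulfate through the metallothionein promoter; potency is the fitted concentration of half-maximal effect; % is set by controls: 0 for no effect and ±100 for the full control effect; nearly all actives have a fitted effect of over 50% in size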
IL-1B inflam inh = qHTS for Inhibitors of Inflammasome Signaling: IL-1-beta AlphaLISA Primary Screen; THP-1 LPS/ATP IL-1B secretion, AlphaLISA, 16 h; hits give low values; activity change, % at 57.5 µM; hit rate 4.7% among 360,000; in the data active = activity change below about -50%; inconclusive = mostly about -30% to -49%; note: % is set by controls: 0 for no effect and ±100 for the full control effect
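Secreted IL-1B measured by AlphaLISA bead assay after 16 h compound exposure of THP-1 cells; compounds (final up to 57.5 uM) added 1 h before LPS (250 ng/mL) and ATP (1.25 mM) stimulation; lower signal means less secretion.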
MCF10A rerep = A quantitative high throughput screen for small molecules that induce DNA re-replication in MCF 10a normal breast cells; MCF 10A DNA re-replication, Hoechst nuclear intensity, 48 h; Potency, µM (titrated, usually from 46.1 µM), for the others: top-dose activity, positive = re-replication, most hits filed as activators; hit rate 2.9% among 350,000; note: potency is the fitted concentration of half-maximal effect; % of control where 0% means no effect; nearly all actives have a fitted effect of over 50% in size
Starred values were filed as active, the others as inactive; ? = inconclusive; · = no result given; [ ] = remark or other dose. Unless noted, calls come from the whole dose curve; as a rule, active = well fitted curve in the direction sought with a large enough effect; inconclusive = small, poorly fitted or top-dose-only effect, or another doubt; inactive = no such curve, though single readings can be large; an effect the other way counts as inactive or inconclusive.

SMILES	SW480 rerep	RORgamma inh	VP16 counter	IL-1B inflam inh	MCF10A rerep
CN(C)CCNC(=O)c1cc2c(=O)n(C)c3ccccc3c2n1C	-3%	-13%	2%	-20	24%
Cc1ccc(-c2csc(N3CCN(c4cc5c(cc4Cl)nc(C)n5CCN4CCCCC4)CC3)n2)cc1	?	11µM*	?	0	-10%
OC[C@@H]1CC[C@@H](Cc2ccc(-c3ccccc3)cc2)O1	7%	·	·	-21	-11%
NC(CCc1ccccc1)c1csc(Nc2cnccn2)n1 (stereo unspecified)	·	·	·	-24	·
CCOC(=O)C1CCN(C(=O)CC2(CC(=O)O)CCCC2)CC1	-12%	-12%	-5%	0	2%
COc1ccc(C2CC(c3ccc4ccccc4c3)=NN2C(=O)CN2CCC(C(N)=O)CC2)cc1 (stereo unspecified)	-2%	-2%	-8%	-82*	14%
NNC(=O)c1cc2cc(Oc3ccccc3)ccc2[nH]1	5.8µM*	0%[1.91 µM]	-13%	-4	?
Brc1ccccc1-c1nnc(SCc2nc3ccccc3s2)o1	10%	-15%	-8%	0	9.2µM*
CCc1ccc(/C=C2\SC(=S)N(CCCC(=O)N3CCN(C)CC3)C2=O)cc1	·	·	·	-55*	·
CC1=C(C(=O)OCc2ccc3c(c2)OCO3)C(c2ccccc2OCc2ccccc2)NC(=O)N1 (stereo unspecified)	4%	8%	-6%	-50*	?
COc1ccc(CNc2ncnc3ccc(-c4cccc(C#N)c4)cc23)c(OC)c1	·	34%	0%	·	·
COc1ccc(-c2cnc(N)nc2-c2ccc(OCc3ccccc3)cc2O)cc1	-3%	?	-13%	?	?
Cc1ccc(NC(=S)NNC(=S)NC2CCCCC2)cc1	-1%	16µM*	?	-18	8%
C=CCNc1nc2c(c(=O)[nH]c(=O)n2C)n1CC(O)COc1ccc2ccccc2c1 (stereo unspecified)	1%	2%	5%	21	?
COc1cc(C2C3=C(COC3=O)Oc3cc4c(cc32)OCO4)cc(OC)c1OC(C)=O (stereo unspecified)	0.13µM*	·	·	19	?
Cc1cc(SCC(=O)NN)c2cc(Br)ccc2n1	?	-18%	-21%	-92*	9.2µM*
CCCC(C)C(=O)Nc1nnc(CCc2ccccc2)s1 (stereo unspecified)	9%	-1%	-13%	-2	-3%
COC(=O)c1c(C)[nH]c(C(=O)OC(C)C(=O)NC2CCCCC2C)c1C (stereo unspecified)	·	·	·	0	·
CCCCNc1c(-c2ccc(SC(C)CC)c(OC)c2)nc2ccc(Cl)cn12 (stereo unspecified)	21µM*	·	·	-68*	23µM*
Cc1ccc([N+](=O)[O-])cc1N(CC(=O)Nc1ccc(S(=O)(=O)Nc2cccc(C(F)(F)F)c2)cc1)S(C)(=O)=O	?	-35%	?	-84*	?
COc1ccc(S(=O)(=O)N2CCC(C(=O)NCCC(=O)Nc3cccc(Cl)c3)CC2)cc1	?	1%	-7%	?	21µM*
CCOC(=O)c1c(NC(=S)NCC2CCCO2)sc(C)c1C (stereo unspecified)	16%	1.6µM*	4.5µM*	39	24%
CCCCCCCCCCCC1N=C(N)NC(CCCO)=C1C(=O)OC (stereo unspecified)	1%	·	·	?	?
CC(C)(C)n1nnnc1C(c1cc2ccccc2o1)N1CCN(C(=O)OCc2ccccc2)CC1 (stereo unspecified)	·	·	·	-21	·
Cc1cc(C)nc(N=Nc2c(O)n(Cc3ccc(Cl)cc3)c3ccccc23)n1	?	5.6µM*	3.5µM*	6	0%
SMILES	SW480 rerep	RORgamma inh	VP16 counter	IL-1B inflam inh	MCF10A rerep
Cc1ccc(NC(=O)CSc2nc3c(cc2C#N)C(=O)CCC3)cc1S(=O)(=O)N(C)C	15%	-5%	-22%	-5	?
COc1cccc(-c2nc(NC(C)(C)C)c3ccccc3n2)c1O	0%	?	?	-51*	?
O=C(CCl)N1c2ccccc2Sc2c1ccc1ccccc21	?	·	·	-102*	18µM*
O=C(Nc1ccc(C(O)(C(F)(F)F)C(F)(F)F)cc1)c1ccc(Cl)c([N+](=O)[O-])c1	22%	-23%	?	-101*	?
Cc1ccccc1OCC(=O)NCCC1=CCCCC1	-80%	?	?	-2	-3%
Cc1[nH]c2ccccc2c1C(C[N+](=O)[O-])c1cccs1 (stereo unspecified)	11%	40%	-4%	-96*	?
CC1CCCCN1C(=O)COC(=O)C1CCN(S(=O)(=O)c2c(Cl)cccc2Cl)CC1 (stereo unspecified)	-4%	-36%	-7%	3	3%
Cc1ccc2oc(C(=O)N3CCC(O)(c4cccc(C(F)(F)F)c4)CC3)c(C)c2c1	19%	?	-7%	-52*	?
O=C(CCCn1c(=S)[nH]c2cc3c(cc2c1=O)OCO3)NCCc1ccccc1Cl	7%	?	?	0	16%
CCOc1ccc(C(=O)Nc2cccc(C(=O)O)c2)cc1Cl	-3%	6.3µM*	?	-9	17%
O=C(NC(=S)NCc1cccnc1)c1ccccc1	-9%	-33%	9%	7	-6%
COCCN(C(=O)COC(=O)/C=C/c1ccc(OC)c(OC)c1)c1c(N)n(Cc2ccccc2)c(=O)[nH]c1=O	5%	·	·	6	-3%
CC(=O)Nc1cccc(-c2ccnc3c2CC(C)(C(=O)Nc2cccc(C(C)=O)c2)O3)c1 (stereo unspecified)	·	·	·	-16	·
CCOC(=O)c1ccc(N2CN(C3CCCCC3)CNC2=S)cc1	-10%	-26%	1%	-7	-1%
COc1ccc2c(c1)NC(c1cc(Cl)cc(Cl)c1O)c1cccn1-2 (stereo unspecified)	-1%	6%	1%	41	16%
N#C/C(=C(/O)c1cc2ccccc2o1)c1nc2ccccc2s1	?	9%	-11%	0	8.2µM*
CC(C)c1cc(C(=O)N2CCCC(N3CCN(c4ccc(F)cc4)CC3)C2)n(C)n1 (stereo unspecified)	?	19%	4%	17	-1%
COc1cccc(C(=O)NC2CCN(CC(=O)Nc3c(C)cc(C)cc3C)CC2)c1	·	?	13µM*	·	·
COCCn1c(=O)c(-c2cc(F)cc(F)c2)nc2cnc(N(C)C)nc21	·	-25%	-6%	·	·
Cn1cccc1/C=N/NC(=O)c1ccccn1	?	-4%	1%	-21	2%
COc1ccc2[nH]cc(C(=O)CCl)c2c1	?	7.9µM*	6.3µM*	-96*	21µM*
CC(=O)Nc1ccc(Oc2sc(C(=O)c3ccccc3)c(N)c2C#N)cc1	?	-7%	4%	-60*	21µM*
CCC/C(O)=C1\C(=O)CC(C)(C)CC1=Nc1ccc(OC)cc1OC	18µM*	-16%	-5%	-19	21µM*
CN1CCN(C(=O)OCCOCCOC(=O)N2CCN(C)CC2)CC1	0%	·	·	1	-4%
O=C(CSc1nc(O)c(C2CCCCC2)c(=O)[nH]1)Nc1ccc(F)cc1	-9%	-18%	2%	-15	2%
